Test in all cases: NCI-60 one-dose screen, 48 h (100 = growth as untreated, 0 = no growth, -100 = all killed)
What all share (conditions): 10 µM unless noted

The subject of test [1] is NCI-H23 lung.
The test system of test [2] is NCI-H226 lung.
For test [3], the system named is NCI-H322M lung.
The test system of test [4] is HOP-62 NSCLC.
Test [5] concerns NCI-H460 lung.
In test [6] the test system is HOP-92 NSCLC.
Test [7] concerns A549/ATCC NSCLC.
Test [8] deals with 786-0 renal.
Test [9] relates to COLO 205 colon.
For test [10], the system named is DU-145 prostate.
The test system of test [11] is K-562 leukemia.
The test system of test [12] is MALME-3M melanoma.
For test [13], the system named is MDA-MB-231 breast.
Test [14] has as its system RXF 393 renal.
Test [15] relates to SF-268 CNS.
For test [16], the system named is SF-295 CNS.
Test [17] has as its system SF-539 CNS.
The test system of test [18] is UACC-257 melanoma.
In test [19] the test system is M14 melanoma.

Each structure is given as a SMILES string. The panel holds about 83,000 compounds, 20% with a hit somewhere; the sample as a whole holds those more often.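 Single-dose data. Exposure time 48 hours. Values below 10 considered active.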 Unmarked numbers belong to inactive results. Active and inactive are the calls of the source.

As to `COc1cc(Cl)cc(-c2nn(-c3cccc(NC(=O)c4cc(C(F)(F)F)cc(C(F)(F)F)c4)c3)cc2-c2ccncc2)c1`, the growth in test [1] was 72.1%; in test [2] it was 76%; in test [3] it was 80.3%; in test [4], 103%; in test [5] it was 40.9%; in test [6], 46.8%. The growth in [7] was 43.5%; in test [8] it was 80.2%; in [9], 88.7%; in [10], 78.2%; in [11], 38%; in test [12], 104%. Also, the growth in [13] was 56.7%; in [14] it was 67.7%; in test [15] it was 89.2%; in [16] it was 42.1%; in test [17] it was 80%; in test [18], 79.3%. Moreover, the growth in [19] was 67.3%.
For the molecule `Cc1ccccc1NC(=O)NC(CC(N)=O)c1ccc2c(c1)nc(-c1cccc(Oc3ccc(C(C)(C)C)cc3)c1)n2CCCN1CCCCC1C` (configuration not stated), the growth in [1] was 64.7%; in test [2], 109%; in test [3] it was 65%; in test [4] it was 25.8%; in test [5] it was -30.7% (active); in test [6] it was 13.5%. Besides, the growth in test [7] is 54.9%; in test [8] it was 26.7%; in test [9] it was -65.6% (active); in [10], 68.2%; in [11], -44.6% (active); in test [12], -52.6% (active). Further, the growth in test [13] is 28.1%; in test [14], 25.1%; in test [15], 46.7%; in test [16] it was 83.5%; in test [17], 13.1%; in test [18] it was -71.3% (active). Besides, the growth in test [19] was -81.8% (active).
Consider `CC[N+](CCCCCCCCCC[N+](CC)(c1ccccn1)c1ccccn1)(c1ccccn1)c1ccccn1`, for which the growth is 1.17% (active) in test [1]; 33.2% in test [2]; -15.8% (active) in test [3]; 10.7% in [4]; 0.887% (active) in test [5]; -22.5% (active) in [6]. Moreover, the growth in [7] was 1.29% (active); in test [8] it was 34.5%; in test [9], -80% (active); in test [10], 13.6%; in test [11] it was -2.68% (active); in test [12], -10.7% (active). For the same molecule, the growth in test [13] was 15.9%; in test [14], 46.1%; in test [15], 17.1%; in test [16] it was -71.2% (active); in [17], 11%; in test [18], -19.2% (active). The growth in test [19] was 10.3%.
As to `Cc1ccccc1NC(=O)N/C(N)=N/c1nc2ccccc2s1`, the growth in test [1] is 31.8%; in test [2] it was 21%; in test [3], 39.2%; in test [4] it was 40.7%; in [5], 11.7%; in [6], 126%. Also, the growth was 22.7% in test [7]; 30.7% in test [8]; 6.68% (active) in [9]; 17.5% in test [10]; 6.45% (active) in [11]; 50.4% in [12]. Also, the growth in test [13] is 43.2%; in test [14], -2.64% (active); in test [15] it was 48.7%; in test [16], 11.8%; in [17] it was -17.9% (active); in test [18], 67.4%. The growth in test [19] is 9.91% (active).
As for `COc1cnc2c(c1)C(=O)c1c-2n(CCCn2ccnc2)c(=O)c2cc(F)ccc12`, the growth is -36.7% (active) in test [1]; -67.9% (active) in [2]; -1.28% (active) in test [3]; -29.8% (active) in test [4]; -62.9% (active) in test [5]; -15.9% (active) in [6]. In addition, the growth was -20.8% (active) in test [7]; -62.6% (active) in [8]; -34% (active) in test [9]; -56.4% (active) in test [10]; -4.93% (active) in test [11]; -52.2% (active) in [12]. The growth is 5.66% (active) in test [13]; -55.9% (active) in [14]; 3.73% (active) in test [15]; -5.57% (active) in test [16]; -60.6% (active) in [17]; -34.7% (active) in test [18]. In addition, in [19], the growth was -39.9% (active).
As for `CNCCCn1c2c(c3ccc(F)cc3c1=O)C(=O)c1cc(OC)cnc1-2`, the growth in test [1] was -41.5% (active); in [2], -61.2% (active); in test [3] it was -1.98% (active); in test [4], -30% (active); in test [5] it was -37.6% (active); in test [6], -12.4% (active). Moreover, the growth is -71.2% (active) in test [7]; -38.3% (active) in test [8]; -33.1% (active) in test [9]; 0.683% (active) in [10]; 1.41% (active) in [11]; -56.6% (active) in [12]. Moreover, the growth in [13] was 11.7%; in [14], -78.8% (active); in test [15], 4.62% (active); in [16], -15.3% (active); in test [17], -24.7% (active); in test [18] it was -16.5% (active). Besides, the growth in test [19] was -10.8% (active).
Take `Fc1ccccc1C1c2ccccc2-c2nccn21` (configuration not stated): the growth was 87% in [1]; 88.1% in [2]; 96.2% in test [3]; 98.4% in [4]; 110% in [5]; 61.8% in [6]. Further, the growth in [7] was 94.9%; in test [8], 89.7%; in [9] it was 111%; in test [10] it was 99.2%; in test [11] it was 73.9%; in test [12], 98.2%. The growth in test [13] is 102%; in test [14], -1.68% (active); in test [15], 109%; in test [16], 89.3%; in [17], 98.9%; in test [18], 96.6%. In addition, in test [19], the growth was 104%.
On to `CN(C)c1ccc(-c2nc3ncc(Br)cc3o2)cc1`, for which the growth was 87.5% in [1]; 97.9% in [2]; 90.2% in [3]; 91.9% in test [4]; 109% in test [5]; 61.8% in test [6]. Besides, the growth in test [7] was 103%; in [8], 86.5%; in test [9], 81.3%; in [10], 99.8%; in test [11], 81.5%; in test [12], 118%. Moreover, the growth in test [13] is 90.2%; in [14], 83.8%; in [15], 114%; in test [16], 109%; in test [17], 91.4%; in [18], 104%. For the same molecule, in test [19], the growth was 97.6%.
